Screens deposited in PubChem by National Center for Advancing Translational Sciences (NCATS).
RXFP1 antag: qHTS Assay for Antagonists of the Relaxin Receptor RXFP1 | hit rate 0.59% among 350,000 | HEK293-RXFP1, relaxin-stimulated cAMP HTRF, 30 min; stronger effect = lower value | activity change, negative = inhibition, % at 57.5 µM;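 active means activity change of -60% or lower, but not beyond a set lower limit; inconclusive means change between -60% and -40%, or beyond the set limit; inactive means change above -40%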; further: on the % scale 0 is the no-effect control and ±100 the full control effect
Target sequence (Q9HBX9 whole entry, looked up): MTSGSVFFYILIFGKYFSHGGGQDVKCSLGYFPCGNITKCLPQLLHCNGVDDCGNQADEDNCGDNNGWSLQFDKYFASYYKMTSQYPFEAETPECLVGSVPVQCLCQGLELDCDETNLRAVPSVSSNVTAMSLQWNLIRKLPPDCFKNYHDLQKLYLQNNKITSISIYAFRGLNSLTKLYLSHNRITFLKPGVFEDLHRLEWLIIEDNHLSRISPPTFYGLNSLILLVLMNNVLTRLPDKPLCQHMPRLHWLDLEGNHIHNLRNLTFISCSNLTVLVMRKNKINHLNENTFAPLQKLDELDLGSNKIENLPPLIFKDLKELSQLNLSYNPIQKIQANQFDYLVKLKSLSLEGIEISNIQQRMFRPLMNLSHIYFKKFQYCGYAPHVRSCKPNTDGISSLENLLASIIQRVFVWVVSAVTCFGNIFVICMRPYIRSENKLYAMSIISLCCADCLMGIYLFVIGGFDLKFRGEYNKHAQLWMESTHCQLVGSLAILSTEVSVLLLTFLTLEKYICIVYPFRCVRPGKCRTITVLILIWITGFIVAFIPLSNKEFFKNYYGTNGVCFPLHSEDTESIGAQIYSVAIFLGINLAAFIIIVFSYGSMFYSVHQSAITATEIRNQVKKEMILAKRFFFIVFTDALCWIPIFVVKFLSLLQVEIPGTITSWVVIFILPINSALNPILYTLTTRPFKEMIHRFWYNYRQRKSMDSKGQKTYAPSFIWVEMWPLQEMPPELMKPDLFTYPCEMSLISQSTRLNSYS
gsp antagonist: qHTS for Antagonists of gsp, the Etiologic Mutation Responsible for Fibrous Dysplasia/McCune-Albright Syndrome: qHTS; gsp-mutant cells, cAMP HTRF, 30 min; Potency, µM (highest dose often 76.9 µM), inactives show at the highest dose activity change, negative = inhibition, actives largely listed as inhibitors; hit rate 0.4% among 340,000; calls by dose curve; cell line not stated here;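 further: intracellular cAMP measured with PDE inhibitor Ro 20-1724 present during compound exposure; potency means the concentration at half of the fitted maximal effect; on the % scale 0 is the no-effect control and ±100 the full control effect; nearly all actives have a fitted effect of over 65% in size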
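Cells, 2000/well, grown 16–24 h in DMEM 10% FBS with 0.5 mg/ml G418, then compounds plus […] (300 uM addition stock), 30 min at 37C. cAMP read by HTRF (cAMP-d2 and anti-cAMP antibody-K in lysis buffer) after 30 min RT.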
RXFP1 agonist: qHTS Assay for Agonists of the Relaxin Receptor RXFP1 | Relaxin receptor 1 (Homo sapiens), Q9HBX9 | HEK293T-RXFP1 cAMP TR-FRET, 30 min; response scale: percent of porcine relaxin response, buffer zero | Potency, µM (series often up to 57.5 µM), for inactives: at the top dose activation, actives largely listed as activators | hit rate 0.3% among 370,000; active means well fitted activation curve with a large enough effect; inconclusive means small, poorly fitted or top-dose-only effect; further: potency means the concentration at half of the fitted maximal effect; on the % scale 0 is the no-effect control and ±100 the full control effect; nearly all actives have a fitted effect of over 60% in size
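HEK293T cells stably expressing RXFP1 were pretreated with the PDE4 inhibitor Ro 20174, exposed to compounds for 30 min at 37C, lysed, and cAMP was read by TR-FRET. Data normalized to buffer (basal) and 29 nM porcine relaxin (100%).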
pAkt inh: HTS Assay for Inhibitors of Akt Phophorylation: Primary Screen; hit rate 0.32% among 360,000; Neuro2A IGF-stimulated pAkt S473 HTRF, 20 min; stronger effect = lower value; activity change, % for hits at 50 µM; in the data active means activity change below about -80%; inconclusive means mostly about -51% to -80%; further: on the % scale 0 is the no-effect control and ±100 the full control effect
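Single-point screen (50 µM final compound) in Neuro2A cells stimulated 20 min with 6 nM IGF at 37 deg C. After lysis, Ser473-phosphorylated Akt read by HTRF (ex 330 nm, em 615/665 nm) as the 665/615 ratio.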
gsp agonist: qHTS for Agonist of gsp, the Etiologic Mutation Responsible for Fibrous Dysplasia/McCune-Albright Syndrome: qHTS; gsp mutant cells, cAMP HTRF, 30 min; Potency, µM (top dose mostly 76.9 µM), without a hit: at the highest dose activation (cAMP increase), most hits filed as activators; hit rate 0.13% among 340,000; active means well fitted activation curve with a large enough effect; inconclusive means small, poorly fitted or top-dose-only effect, or another doubt; inactive means no such curve, though single readings can be large or run the other way; cell line not stated here;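 further: phosphodiesterase inhibitor Ro 20-1724 added with compounds to block cAMP breakdown; potency means the concentration at half of the fitted maximal effect; nearly all actives have a fitted effect of over 60% in size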
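Cells stably selected in G418 were plated at 2000/well, grown 16-24 hr, then given compounds in DMSO with the PDE inhibitor […] (300 uM solution added) for 30 min at 37C; cAMP was read by HTRF.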
ClpP mod: qHTS Assay for Activators of ClpP | ATP-dependent Clp protease proteolytic subunit (Bacillus subtilis (strain 168)), P80244 | purified B. subtilis ClpP, FRET peptide cleavage, 20 min | Potency, µM (top dose mostly 57.5 µM), for the others: top-dose activity change, negative = active | hit rate 1.9% among 340,000; active means well fitted falling curve with a large enough effect; inconclusive means small, poorly fitted or top-dose-only effect; inactive means no such curve, though single readings can be large or run the other way; further: potency means the concentration at half of the fitted maximal effect; the source files actives as falling curves though it sought activators and does not explain the sign; nearly all actives have a fitted effect of over 65% in size
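Buffer: 100 mM Tris/HCl pH8, 100 mM KCl, 0.05% low protease BSA, 2.5% glycerol, 0.01% Tween-20. ClpP 10 microg/mL final; 20 min RT; delta FRET normalized to ADEP and DMSO controls.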
* hit, by the source's call; [ ] = remark or other dose. The list is not random: actives were taken first. Their share in the collection is about 2.7%.

Cc1ccc(CN2CCN(Cc3c(C)nn(-c4ccc(F)cc4)c3C)CC2CCO)o1 (configuration not stated) was read as RXFP1 antag 6.5, gsp antagonist 0.4%, RXFP1 agonist -0.7%, pAkt inh inactive, gsp agonist -34.2% and ClpP mod 0.8%.
CC(C)Cn1cc(C(=O)N2CCOCC2)c2c3ccccc3n(C)c2c1=O was read as RXFP1 antag -5.2, gsp antagonist 2.3%, RXFP1 agonist -0.2%, pAkt inh inactive, gsp agonist -29.8% and ClpP mod 15.8µM*.
For CS(=O)(=O)c1ccc(C(=O)OCC(=O)NCc2cccs2)cc1[N+](=O)[O-] the results were RXFP1 antag -101.4*, gsp antagonist -3.1%, pAkt inh inactive, gsp agonist -1.2%[15.4 µM] and ClpP mod 2.3%.
Cc1noc(/C=C/c2ccco2)c1S(=O)(=O)N1CCC(C(=O)Nc2ccc(F)c(Cl)c2)CC1 was read as RXFP1 antag -9.2, RXFP1 agonist 2.5% and ClpP mod -7.9%.
`CC1=C(C(=O)N2CCOCC2)C(c2ccc(-c3ccccc3)cc2)NC(=S)N1` (configuration not stated) gave RXFP1 antag -18.2, gsp antagonist -4.2%, RXFP1 agonist 0.5%, pAkt inh inactive, gsp agonist 3.5%[15.4 µM] and ClpP mod 28.2µM*.
`O=C1c2ccccc2NC(c2ccc(OCc3ccccc3)c(OCc3ccccc3)c2)N1Cc1ccco1` (configuration not stated) gave ClpP mod 4.3%.
CCN1CCN(c2cc(C)c3cc(NC(=O)c4cncc(Br)c4)ccc3n2)CC1 was read as RXFP1 antag -13.1, gsp antagonist 0.3%, RXFP1 agonist -0.9%, pAkt inh inactive, gsp agonist 0.1%[15.4 µM] and ClpP mod 20µM*.
`CCCCNc1nc(-c2ccccc2)cc(C(F)(F)F)c1C(N)=O` gave RXFP1 antag 0.0, gsp antagonist -0.5%, RXFP1 agonist -0.1%, pAkt inh inactive, gsp agonist inconclusive and ClpP mod -12.4%.
For CCCSS/C(CCO)=C(\C)N(C=O)Cc1cnc(C)nc1N the results were RXFP1 antag 9.1.
Screening COc1cccc2c1Oc1ncccc1N(c1ccc(C(=O)NCc3cccc(C)c3)s1)C2 returned RXFP1 antag -4.9, RXFP1 agonist 27.5% and ClpP mod 31.6µM*.
CC(=O)OC[C@H]1O[C@@H](O[C@H]2C[C@]3(C)C(C[C@@H](O)C4C([C@]5(C)CC[C@@H](C(C)(C)O)O5)CC[C@]43C)[C@@]3(C)CC[C@H](O)C(C)(C)C23)[C@H](O[C@@H]2O[C@@H](C)[C@H](O)[C@@H](O)[C@H]2O)[C@@H](O)[C@@H]1O (some centres not stated) was read as gsp antagonist -0.7%, pAkt inh inactive and ClpP mod 2.5%.
Screening Nc1ccn([C@@H]2O[C@H](CNCc3ccc(OCC(=O)Nc4nccs4)cc3)[C@@H](O)[C@H]2O)c(=O)n1 returned RXFP1 antag -4.4, pAkt inh inactive, gsp agonist 0.6% and ClpP mod 0.9%.
`O=C(NCCCN1CCN(c2ccccc2F)CC1)c1nnc(Cc2ccc(Cl)cc2Cl)o1` gave RXFP1 antag -13.0, RXFP1 agonist 4.8% and ClpP mod -0.7%.
For COc1ccc(CCNC(=O)CCCn2nc(C)n3ccnc3c2=O)cc1OC the results were RXFP1 antag -4.2, gsp antagonist 18.0%, RXFP1 agonist inconclusive, pAkt inh inactive, gsp agonist inconclusive and ClpP mod -0.9%.
Screening CCOC(=O)c1c(NC(=O)c2ccco2)sc2c1CCCCC2 returned RXFP1 antag -0.2, gsp antagonist 6.7%, RXFP1 agonist 7.7%, pAkt inh inactive, gsp agonist -10.4% and ClpP mod 35.5µM*.
For O=C1Nc2ccccc2Oc2cc(Oc3ccccc3)ccc21 the results were RXFP1 antag -21.6, RXFP1 agonist -3.3% and ClpP mod 3.8%.
Screening COc1ccc(C)cc1NC(=O)N1CCN(S(=O)(=O)c2ccc3c(ccn3C)c2)CC1 returned RXFP1 agonist -0.1% and ClpP mod -3.8%.
For CC(=O)Nc1cccc(NC(=O)CSc2nc(=O)n(CCCN3CCOCC3)c3c2CCC3)c1 the results were RXFP1 antag -6.5, gsp antagonist 3.5%, RXFP1 agonist 0.6%, pAkt inh inactive, gsp agonist 21.0% and ClpP mod 28.2µM*.
Cc1ccc(CSc2nc3cccnc3n2Cc2ccc(C(=O)NCc3ccco3)cc2)cc1 was read as RXFP1 antag -4.2, RXFP1 agonist 13.0% and ClpP mod inconclusive.
O=c1cc(N2CCCCC2)c(-c2ccccc2)nn1Cc1ccccc1 was read as RXFP1 antag -119.7*, gsp antagonist inconclusive, RXFP1 agonist 0.3%, pAkt inh inactive and gsp agonist -0.6%[15.4 µM].
For CS(=O)(=O)Nc1ccc(-c2nc3ccccc3s2)cc1 the results were RXFP1 antag -9.0, RXFP1 agonist 4.0% and ClpP mod 3.8%.
O=C(CSc1ccc(Cl)cc1)Nc1cccc(-c2nc3ccccc3[nH]2)c1 was read as gsp antagonist 7.8%, RXFP1 agonist 5.6%, pAkt inh inactive, gsp agonist inconclusive and ClpP mod 12.6µM*.
For COc1ccc(C)cc1NC(=O)CSc1nnc2ccc(-c3cccnc3)nn12 the results were RXFP1 antag -4.0, gsp antagonist 6.9%, RXFP1 agonist 4.7%, pAkt inh inactive, gsp agonist 14.6% and ClpP mod -2.2%.
COc1cc(NC(=O)c2ccccc2[N+](=O)[O-])ccc1NC(=O)c1cc2ccccc2o1 was read as RXFP1 antag -12.9, gsp antagonist 22.4µM*, pAkt inh inactive, gsp agonist 23.7% and ClpP mod -3.3%.
`Cn1c(-c2ccc3nc(N)sc3c2)nc2cc(N)ccc21` gave RXFP1 antag 17.3, gsp antagonist 13.8%, RXFP1 agonist 12.3%, pAkt inh inactive, gsp agonist inconclusive and ClpP mod 10µM*.
Screening CCc1nc(NC2CCCCC2)c(C#N)c2c1COC(C)(C)C2 returned RXFP1 antag -5.8, gsp antagonist -9.9%, RXFP1 agonist 0.5%, pAkt inh inactive, gsp agonist 22.1% and ClpP mod 1.1%.
